From PubChem BioAssay come the findings set out here.

Test [1] relates to Plasmodium falciparum Sir2 (PF13_0152, Sir2A). In words: Plasmodium falciparum Sir2A binding compounds – biochemical, small-molecule microarray, 635 nm fluorescence, primary screen (AID 1098).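 Also: score merges spot fluorescence intensity with its signal-to-noise ratio.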 To be noted: fluorescence 635 nm, higher = more signal.
The nature of test [2]: probe aDKK1 binding to arrayed compounds – biochemical, biotinylated probe, 635/667 nm fluorescence, primary screen (AID 1099).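 Also: score merges 667nm spot fluorescence with signal to noise across triplicate slides.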 The note with it: small-molecule microarray, higher = more signal.
Test [3] can be described thus: probe aCHRDL2 binding to arrayed compounds – biochemical, biotinylated probe, 635/667 nm fluorescence, primary screen (AID 1100). The note with it: small-molecule microarray, higher = more signal.
The nature of test [4]: change in splice reporter luminescence, either direction, cell-based, HEK293, spliceosome inhibition project, primary screen (AID 1101).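 Also: HEK293 cells carrying a splicing-competent luciferase reporter gene; test concentration not given here.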 The note with it: HEK293 splicing luciferase reporter, 24 h, higher = more signal, called active from +8 up or from −8 down. (In general: A reporter such as luciferase makes a cellular process visible.)
In test [5] the target is Fibroblast growth factor 10 (Homo sapiens) (UniProt O15520). In words: compounds binding fibroblast growth factor 10 – biochemical, small-molecule microarray, 635 nm fluorescence, primary screen (AID 1102). To be noted: FGF10 binding, fluorescence 635 nm, higher = more signal.
Fibroblast growth factor 10 (Homo sapiens), sequence (O15520 whole entry, looked up): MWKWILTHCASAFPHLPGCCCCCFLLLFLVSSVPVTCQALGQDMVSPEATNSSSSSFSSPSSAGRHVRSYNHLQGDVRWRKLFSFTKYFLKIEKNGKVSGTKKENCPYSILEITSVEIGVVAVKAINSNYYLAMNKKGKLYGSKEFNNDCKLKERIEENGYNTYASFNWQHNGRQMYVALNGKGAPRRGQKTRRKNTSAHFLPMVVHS
The test system of test [6] is glycogen synthase kinase-3 (GSK3A per assay name; protocol says GSK3B). Briefly: compounds binding glycogen synthase kinase-3 – biochemical, small-molecule microarray, 635 nm fluorescence, GSK3A, primary screen (AID 1103). Also: the record names both GSK3A and GSK3B. The note with it: fluorescence 635 nm, higher = more signal.
In test [7] the target is Epidermal growth factor receptor (Homo sapiens) (UniProt P00533). Briefly: compounds binding epidermal growth factor receptor – biochemical, small-molecule microarray, 635 nm fluorescence, primary screen (AID 1104).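 Also: score merges 667 nm emission intensity with spot signal to noise over triplicate slides.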 The note with it: EGFR binding, higher = more signal.
Epidermal growth factor receptor (Homo sapiens), sequence (P00533 whole entry, looked up): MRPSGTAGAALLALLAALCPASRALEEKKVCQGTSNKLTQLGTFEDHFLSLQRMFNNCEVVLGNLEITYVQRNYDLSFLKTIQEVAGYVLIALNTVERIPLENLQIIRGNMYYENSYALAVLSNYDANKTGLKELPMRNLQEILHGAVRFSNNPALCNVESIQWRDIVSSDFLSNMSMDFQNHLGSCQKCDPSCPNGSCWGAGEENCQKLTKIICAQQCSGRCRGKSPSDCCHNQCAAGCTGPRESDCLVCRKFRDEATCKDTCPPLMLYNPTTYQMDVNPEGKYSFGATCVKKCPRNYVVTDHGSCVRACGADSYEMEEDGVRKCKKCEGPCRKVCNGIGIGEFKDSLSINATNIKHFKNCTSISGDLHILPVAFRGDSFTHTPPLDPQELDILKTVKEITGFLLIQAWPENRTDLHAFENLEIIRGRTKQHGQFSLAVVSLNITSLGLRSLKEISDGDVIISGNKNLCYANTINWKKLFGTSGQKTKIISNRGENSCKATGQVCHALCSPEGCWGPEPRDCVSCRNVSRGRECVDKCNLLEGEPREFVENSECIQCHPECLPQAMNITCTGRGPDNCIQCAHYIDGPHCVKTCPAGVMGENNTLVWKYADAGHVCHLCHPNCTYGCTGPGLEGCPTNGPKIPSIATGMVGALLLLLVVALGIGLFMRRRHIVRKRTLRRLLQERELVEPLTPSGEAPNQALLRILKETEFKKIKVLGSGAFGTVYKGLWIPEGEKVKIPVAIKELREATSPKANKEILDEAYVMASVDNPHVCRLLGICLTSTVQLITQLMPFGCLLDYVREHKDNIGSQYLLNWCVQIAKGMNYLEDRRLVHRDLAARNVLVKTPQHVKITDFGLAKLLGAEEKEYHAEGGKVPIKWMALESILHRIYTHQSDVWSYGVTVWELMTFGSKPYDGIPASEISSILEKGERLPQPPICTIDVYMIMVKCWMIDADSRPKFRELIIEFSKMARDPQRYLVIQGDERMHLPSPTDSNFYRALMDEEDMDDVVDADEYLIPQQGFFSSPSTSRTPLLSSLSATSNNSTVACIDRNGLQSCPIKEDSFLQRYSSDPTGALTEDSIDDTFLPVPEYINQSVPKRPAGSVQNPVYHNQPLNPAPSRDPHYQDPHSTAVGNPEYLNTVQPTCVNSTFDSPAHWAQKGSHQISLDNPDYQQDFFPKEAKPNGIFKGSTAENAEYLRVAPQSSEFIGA
Test [8] has as its target Follistatin-related protein 3 (Homo sapiens) (UniProt O95633). Briefly: compounds binding follistatin-related protein 3 – biochemical, small-molecule microarray, 635 nm fluorescence, primary screen (AID 1105).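 Also: score merges emission near 667 nm and signal to noise per printed spot across three slides.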 To be noted: FSTL3 binding, higher = more signal.
For test [9], the target named is Dickkopf-related protein 1 (Homo sapiens) (UniProt O94907). In words: small molecules binding DKK1 protein – biochemical, small-molecule microarray, 635 nm fluorescence scan, primary screen (AID 1106).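 Also: score merges emission near 667 nm with signal to noise over three replicate slides.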 The note with it: higher = more signal.
Dickkopf-related protein 1 (Homo sapiens), sequence (O94907 whole entry, looked up): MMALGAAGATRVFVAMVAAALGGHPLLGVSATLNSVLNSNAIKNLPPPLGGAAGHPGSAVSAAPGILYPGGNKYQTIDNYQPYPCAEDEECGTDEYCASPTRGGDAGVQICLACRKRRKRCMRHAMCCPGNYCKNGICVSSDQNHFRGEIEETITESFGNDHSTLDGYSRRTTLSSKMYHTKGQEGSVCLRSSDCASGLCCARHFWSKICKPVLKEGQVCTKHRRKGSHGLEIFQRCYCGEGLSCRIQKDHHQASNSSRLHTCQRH
Test [10] deals with Inhibin beta A chain (activin A). Briefly: small molecules binding activin A – biochemical, small-molecule microarray, 635 nm fluorescence scan, primary screen (AID 1107).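 Also: mouse activin A protein probed at 4.33 µg/mL on printed slides; score merges bound-protein fluorescence near 667 nm with spot signal-to-noise.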 The note with it: INHBA, higher = more signal.
Test [11] deals with Human papillomavirus type 1a protein E7 (residues 44-93). Briefly: small molecules binding HPV E7 44-93 – biochemical, small-molecule microarray, residues 44-93, 635 nm fluorescence, primary screen (AID 1108).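 Also: E7 fragment applied at 1 µg/mL in TBST for 1 h at 4 C; score combines spot fluorescence with its signal to noise ratio.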 To be noted: fluorescence 635 nm, higher = more signal.
Test [12] is described as follows: hepatitis C replication reporter changes, two-sided – Huh7 cells, luciferase reporter, HCV replication inhibitor project, primary screen (AID 1109).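 Also: huh7 hepatoma cells harbouring a luciferase neomycin HCV replicon reporter; luciferase luminescence as measure of HCV replicon replication; test concentration not given here.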 The note with it: Huh7 HCV replicon luciferase reporter, 48 h; higher = more signal.
The target of test [13] is Left-right determination factor 2 (Homo sapiens) (UniProt O00292). In words: small molecules binding LEFTY2 protein – biochemical, small-molecule microarray, 635 nm fluorescence scan, primary screen (AID 1110). To be noted: higher = more signal.
Left-right determination factor 2 (Homo sapiens), sequence (O00292 whole entry, looked up): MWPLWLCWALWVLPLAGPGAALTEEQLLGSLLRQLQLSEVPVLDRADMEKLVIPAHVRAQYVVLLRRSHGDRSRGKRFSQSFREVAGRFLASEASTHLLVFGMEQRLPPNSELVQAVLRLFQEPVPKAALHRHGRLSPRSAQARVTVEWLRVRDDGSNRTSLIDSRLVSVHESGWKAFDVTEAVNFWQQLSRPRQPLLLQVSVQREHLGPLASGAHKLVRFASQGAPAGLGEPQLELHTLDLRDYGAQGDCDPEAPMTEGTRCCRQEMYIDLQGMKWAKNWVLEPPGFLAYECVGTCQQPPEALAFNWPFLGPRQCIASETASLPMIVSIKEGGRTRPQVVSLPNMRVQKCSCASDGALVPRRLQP
For test [14], the target named is Calmodulin-1 (Homo sapiens) (UniProt P0DP23). In words: small molecules binding calmodulin-1 with EGTA – biochemical, small-molecule microarray, Cy5-labelled CALM1, profiling panel (AID 1111).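 Also: labelled calmodulin applied in Tris saline Tween buffer holding calcium plus EGTA and DTT.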 To be noted: Cy5-CALM1 binding fluorescence, higher = more signal.
For test [15] the target is unchanged. Briefly: small molecules binding Ca-loaded calmodulin-1 – biochemical, small-molecule microarray, Cy5-labelled CALM1, plus calcium, artefact control for SMM control-protein annotation, profiling panel (AID 1112).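 Also: score merges spot fluorescence with signal to noise from triplicate slides.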 The note with it: Cy5-CALM1 binding fluorescence, higher = more signal.
Test [16] can be described thus: probe aWnt5a binding to arrayed compounds – biochemical, biotinylated probe, 635/667 nm fluorescence, primary screen (AID 1113).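 Also: score merges 667 nm fluorescence intensity with signal-to-noise per printed feature.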 The note with it: small-molecule microarray, higher = more signal.
The nature of test [17]: probe aShh binding to arrayed compounds – biochemical, biotinylated probe, 635/667 nm fluorescence, primary screen (AID 1114).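 Also: probe is biotin-labelled aShh protein from a stem cell growth factor screen; measures binding of labelled protein to compounds printed on the slide; score merges feature fluorescence at 667 nm with signal-to-noise.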 To be noted: small-molecule microarray, higher = more signal.
The nature of test [18]: probe aNog binding to arrayed compounds – biochemical, biotinylated probe, 635/667 nm fluorescence, primary screen (AID 1115).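 Also: probe is biotinylated aNog protein used at 0.15 µg/mL for 1 h at 4 C; z-score combines 667 nm fluorescence of each spot with its signal to noise.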 To be noted: small-molecule microarray, higher = more signal.
Test [19] addresses Torsin-1A-interacting protein 1 (Homo sapiens) (UniProt Q5JTV8). In words: compound microarray binding of lysate hLAP1 – cell lysate, small-molecule microarray, COS7 lysate, 635/667 nm fluorescence, primary screen (AID 1116). The note with it: 635 nm fluorescence, higher = more signal.
The target in test [20] is Alpha-bungarotoxin (Bungarus multicinctus) (UniProt P60615). Briefly: compounds binding labelled alpha-BTX control protein – biochemical, small-molecule microarray, Alexa647 label, 635/667 nm fluorescence, artefact control for SMM control protein annotation, profiling panel (AID 1117). The note with it: alpha-BTX-A647 binding fluorescence, higher = more signal.
Alpha-bungarotoxin (Bungarus multicinctus), sequence (P60615 whole entry, looked up): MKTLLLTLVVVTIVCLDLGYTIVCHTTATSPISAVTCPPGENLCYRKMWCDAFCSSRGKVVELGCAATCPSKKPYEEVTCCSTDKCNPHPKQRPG

Each structure is given as a SMILES string. Activity calls are given as the source filed them.

Follistatin-related protein 3 (Homo sapiens), sequence (O95633 whole entry, looked up): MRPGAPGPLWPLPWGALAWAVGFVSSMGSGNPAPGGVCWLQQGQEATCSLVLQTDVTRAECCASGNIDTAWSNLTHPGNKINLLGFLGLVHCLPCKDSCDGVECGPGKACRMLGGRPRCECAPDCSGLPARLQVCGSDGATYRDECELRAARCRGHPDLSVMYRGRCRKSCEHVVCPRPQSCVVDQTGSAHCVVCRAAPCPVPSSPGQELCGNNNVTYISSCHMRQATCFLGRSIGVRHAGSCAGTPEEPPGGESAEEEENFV
Torsin-1A-interacting protein 1 (Homo sapiens), sequence (Q5JTV8 whole entry, looked up): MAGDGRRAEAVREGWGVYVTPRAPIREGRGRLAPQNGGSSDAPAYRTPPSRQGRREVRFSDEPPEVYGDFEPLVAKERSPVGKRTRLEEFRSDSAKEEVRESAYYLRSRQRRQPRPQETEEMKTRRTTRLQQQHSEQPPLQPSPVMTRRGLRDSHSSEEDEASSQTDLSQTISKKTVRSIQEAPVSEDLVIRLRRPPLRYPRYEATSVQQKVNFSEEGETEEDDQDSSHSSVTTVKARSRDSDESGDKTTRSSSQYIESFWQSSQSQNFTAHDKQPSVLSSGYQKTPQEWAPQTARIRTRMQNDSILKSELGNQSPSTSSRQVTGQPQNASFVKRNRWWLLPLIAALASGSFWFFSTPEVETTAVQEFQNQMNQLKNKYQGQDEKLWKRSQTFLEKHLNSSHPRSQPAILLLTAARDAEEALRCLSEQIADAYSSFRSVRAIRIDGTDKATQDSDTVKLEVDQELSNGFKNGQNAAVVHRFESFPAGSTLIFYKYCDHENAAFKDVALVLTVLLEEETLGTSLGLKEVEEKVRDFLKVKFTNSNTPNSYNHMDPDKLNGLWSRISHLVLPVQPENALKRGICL

As to `C=C(C(=O)CC[C@@H](OC(=O)c1ccccc1-c1ccccc1C(=O)O)c1ccccc1OCCO)C(C)C`, the composite z-score is 1.07 in test [1]; -0.232 in [2]; -0.463 in test [3]; 1.53 in [5]; 0.645 in test [6]; 0.354 in test [7]. Further, the composite z-score in [8] was determined as 1.38; in test [9] it was 0.73; in [10], 1.26; in test [11], 1.38; in test [13] it was 0.355; in test [14], 0.0583. In addition, the composite z-score is -0.7 in test [15]; -0.0405 in [16]; 0.232 in test [17]; -0.409 in [18]; 0.202 in test [19]; 1.05 in test [20]. Moreover, the z-score in test [4] was 1.58 (inactive); in test [12], -2.63.
As to `CN1C(=O)C2C(C1=O)C1C=C(CCCO)C2C(c2cccs2)N1Cc1cc2c(cc1Br)OCO2` (stereo not given), the composite z-score in test [1] was determined as 0.989; in test [2], 0.738; in test [3] it was 0.377; in [5], 0.922; in [6], 1.34; in test [7], 0.424. The composite z-score in test [8] amounted to 1.49; in test [9], 0.373; in test [10], 1.51; in test [11], 1.44; in [13], 0.772; in test [14], 1.89. The composite z-score is 0.658 in test [15]; 0.184 in test [16]; 0.131 in [17]; -0.373 in test [18]; 2.29 in [19]; 1.7 in [20]. Also, the z-score in test [4] was -0.139 (inactive); in test [12], -1.22.
In the case of `COCCOC(=O)N1C(=O)[C@@]2(c3cc(C#CCNC(N)=O)ccc31)[C@H](c1ccc(OCCO)cc1)N1[C@H](c3ccccc3)[C@H](c3ccccc3)OC(=O)[C@H]1[C@@H]2C(=O)NC[C@H](O)c1ccccc1`, the composite z-score in test [1] is 1.4; in test [2], 0.26; in test [3], 0.788; in [5], 0.945; in test [6] it was 0.469; in test [7], 0.711. The composite z-score came out at 1.29 in test [8]; 0.583 in [9]; 1.43 in [10]; 1.26 in test [11]; 0.799 in test [13]; 1.22 in [14]. Also, the composite z-score was 0.226 in test [15]; -0.0792 in [16]; -0.138 in [17]; 1.21 in test [18]; 0.878 in [19]; 1.61 in test [20]. Besides, the z-score in test [4] was 0.38 (inactive); in test [12], -0.711.
Consider `COc1ccc(C#Cc2ccc3c(c2)[C@]2(C(=O)N3)[C@H](c3ccc(OCCO)cc3)N3[C@H](c4ccccc4)[C@H](c4ccccc4)OC(=O)[C@H]3[C@@H]2C(=O)N2CCc3cc(OC)c(OC)cc3C2)cc1`, for which the composite z-score turned out to be 1.38 in [1]; 1.5 in test [2]; 0.185 in [3]; 1.23 in test [5]; 1.28 in test [6]; 0.871 in test [7]. Further, the composite z-score was 1.01 in test [8]; 1.28 in [9]; -0.258 in [10]; 1.33 in [11]; 0.461 in test [13]; 1.08 in [14]. Further, the composite z-score was 0.684 in test [15]; -0.0215 in test [16]; 0.0589 in test [17]; -0.155 in [18]; 0.168 in test [19]; 0.841 in [20]. The values for the z-score in test [4] and in test [12] were -0.517 (inactive) and -1.23, respectively.
On to `C=CCC(OC(C)=O)[C@@H]1[C@@H](N(Cc2ccc(-c3cccc(C(F)(F)F)c3)o2)C(=O)c2cccc3ccccc23)c2cc(OCCCO)ccc2N1C(=O)Cc1ccc(OC)cc1` (stereo not given in full), for which the composite z-score was 0.727 in test [1]; -0.291 in test [2]; 0.107 in [3]; 0.0525 in test [5]; -1.13 in test [6]; -0.198 in test [7]. Besides, the composite z-score in test [8] is 0.495; in test [9], -0.141; in test [10] it was 1.08; in test [11], 0.328; in [13] it was -0.391; in test [14], -0.534. For the same molecule, the composite z-score in test [15] is -0.738; in test [16], -0.208; in [17], 0.167; in test [18], -0.083; in [19], 0.0368; in test [20], -0.0191. For the same molecule, the values for the z-score in test [4] and in test [12] were -0.57 (inactive) and -0.72, respectively.
`CC(=O)NCCCC[C@@H]1NC(=O)[C@@H]2C[C@H](C(=O)NCCCCCCN)[C@H](c3cccc(OCCO)c3)N2C1=O`: the composite z-score in test [1] was 1.04; in [2] it was 0.504; in test [3], 0.61; in test [5], 0.906; in test [6], 0.132; in test [7] it was -0.556. Also, the composite z-score is -0.309 in test [8]; -0.733 in test [9]; 0.288 in test [10]; 0.601 in test [11]; -0.535 in test [13]; 1.47 in [14]. The composite z-score is 1.35 in test [15]; -0.0519 in [16]; -0.0066 in [17]; -0.153 in test [18]; 1.79 in [19]; 2.15 in [20]. Moreover, the z-score was 0.248 (inactive) in test [4] and -0.69 in test [12].
